Assay results taken from PubChem BioAssay.
The source made the active and inactive calls.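 How the source made its calls: active means normalized viability below 100% at a tested concentration; inactive means the rest.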

Assay: drug combination growth inhibition, ovarian cancer – cell-based, oncology-focused library, rucaparib conditional, profiling panel (AID 1508598)
Settings: patient-derived ovarian cancer cells, CellTiter-Glo viability, 144 h; at 0.0195 µM; OCI-C5x cells; with rucaparib 10 µM; stronger effect = lower value; 100% = cells with rucaparib alone

Row | Structure (SMILES) | viability
1 | C/C(=C\c1csc(C)n1)[C@H]1C[C@@H]2O[C@]2(C)CCC[C@H](C)[C@H](O)[C@@H](C)C(=O)C(C)(C)[C@H](O)CC(=O)O1 | 34.8% (active)
2 | CC(C)[C@@]12O[C@@H]1[C@@H]1O[C@]13[C@]1(O[C@@H]1C[C@@H]1C4=C(CC[C@@]13C)C(=O)OC4)[C@@H]2O | 10.1% (active)
3 | C/C(=C\c1csc(C)n1)[C@H]1C[C@@H]2O[C@@H]2CCC[C@H](C)[C@H](O)[C@@H](C)C(=O)C(C)(C)[C@H](O)CC(=O)O1 | 29.1% (active)

Same assay, conditions: patient-derived ovarian cancer cells, CellTiter-Glo viability, 144 h; at 0.0195 µM; OCI-C5x cells; without rucaparib; stronger effect = lower value

Row | Structure (SMILES) | viability
4 | C/C(=C\c1csc(C)n1)[C@H]1C[C@@H]2O[C@]2(C)CCC[C@H](C)[C@H](O)[C@@H](C)C(=O)C(C)(C)[C@H](O)CC(=O)O1 | 27.5% (active)
5 | CC(C)[C@@]12O[C@@H]1[C@@H]1O[C@]13[C@]1(O[C@@H]1C[C@@H]1C4=C(CC[C@@]13C)C(=O)OC4)[C@@H]2O | 8.03% (active)
6 | C/C(=C\c1csc(C)n1)[C@H]1C[C@@H]2O[C@@H]2CCC[C@H](C)[C@H](O)[C@@H](C)C(=O)C(C)(C)[C@H](O)CC(=O)O1 | 22% (active)

Same assay, conditions: patient-derived ovarian cancer cells, CellTiter-Glo viability, 144 h; at 0.0195 µM; OCI-P5x cells; with rucaparib 20 µM; stronger effect = lower value; 100% = cells with rucaparib alone

Row | Structure (SMILES) | viability
7 | C/C(=C\c1csc(C)n1)[C@H]1C[C@@H]2O[C@]2(C)CCC[C@H](C)[C@H](O)[C@@H](C)C(=O)C(C)(C)[C@H](O)CC(=O)O1 | 47.2% (active)
8 | CC(C)[C@@]12O[C@@H]1[C@@H]1O[C@]13[C@]1(O[C@@H]1C[C@@H]1C4=C(CC[C@@]13C)C(=O)OC4)[C@@H]2O | 12.6% (active)
9 | C/C(=C\c1csc(C)n1)[C@H]1C[C@@H]2O[C@@H]2CCC[C@H](C)[C@H](O)[C@@H](C)C(=O)C(C)(C)[C@H](O)CC(=O)O1 | 53.1% (active)

Same assay, conditions: patient-derived ovarian cancer cells, CellTiter-Glo viability, 144 h; at 0.0195 µM; OCI-P5x cells; without rucaparib; stronger effect = lower value

Row | Structure (SMILES) | viability
10 | C/C(=C\c1csc(C)n1)[C@H]1C[C@@H]2O[C@]2(C)CCC[C@H](C)[C@H](O)[C@@H](C)C(=O)C(C)(C)[C@H](O)CC(=O)O1 | 16.3% (active)
11 | CC(C)[C@@]12O[C@@H]1[C@@H]1O[C@]13[C@]1(O[C@@H]1C[C@@H]1C4=C(CC[C@@]13C)C(=O)OC4)[C@@H]2O | 8.76% (active)
12 | C/C(=C\c1csc(C)n1)[C@H]1C[C@@H]2O[C@@H]2CCC[C@H](C)[C@H](O)[C@@H](C)C(=O)C(C)(C)[C@H](O)CC(=O)O1 | 17% (active)

Same assay, conditions: patient-derived ovarian cancer cells, CellTiter-Glo viability, 144 h; at 0.0781 µM; OCI-C5x cells; with rucaparib 10 µM; stronger effect = lower value; 100% = cells with rucaparib alone

Row | Structure (SMILES) | viability
13 | C/C(=C\c1csc(C)n1)[C@H]1C[C@@H]2O[C@]2(C)CCC[C@H](C)[C@H](O)[C@@H](C)C(=O)C(C)(C)[C@H](O)CC(=O)O1 | 35.3% (active)
14 | CC(C)[C@@]12O[C@@H]1[C@@H]1O[C@]13[C@]1(O[C@@H]1C[C@@H]1C4=C(CC[C@@]13C)C(=O)OC4)[C@@H]2O | 9.57% (active)
15 | C/C(=C\c1csc(C)n1)[C@H]1C[C@@H]2O[C@@H]2CCC[C@H](C)[C@H](O)[C@@H](C)C(=O)C(C)(C)[C@H](O)CC(=O)O1 | 29.4% (active)

Same assay, conditions: patient-derived ovarian cancer cells, CellTiter-Glo viability, 144 h; at 0.0781 µM; OCI-C5x cells; without rucaparib; stronger effect = lower value

Row | Structure (SMILES) | viability
16 | C/C(=C\c1csc(C)n1)[C@H]1C[C@@H]2O[C@]2(C)CCC[C@H](C)[C@H](O)[C@@H](C)C(=O)C(C)(C)[C@H](O)CC(=O)O1 | 27.6% (active)
17 | CC(C)[C@@]12O[C@@H]1[C@@H]1O[C@]13[C@]1(O[C@@H]1C[C@@H]1C4=C(CC[C@@]13C)C(=O)OC4)[C@@H]2O | 9.36% (active)
18 | C/C(=C\c1csc(C)n1)[C@H]1C[C@@H]2O[C@@H]2CCC[C@H](C)[C@H](O)[C@@H](C)C(=O)C(C)(C)[C@H](O)CC(=O)O1 | 22.1% (active)

Same assay, conditions: patient-derived ovarian cancer cells, CellTiter-Glo viability, 144 h; at 0.0781 µM; OCI-P5x cells; with rucaparib 20 µM; stronger effect = lower value; 100% = cells with rucaparib alone

Row | Structure (SMILES) | viability
19 | C/C(=C\c1csc(C)n1)[C@H]1C[C@@H]2O[C@]2(C)CCC[C@H](C)[C@H](O)[C@@H](C)C(=O)C(C)(C)[C@H](O)CC(=O)O1 | 45.8% (active)
20 | CC(C)[C@@]12O[C@@H]1[C@@H]1O[C@]13[C@]1(O[C@@H]1C[C@@H]1C4=C(CC[C@@]13C)C(=O)OC4)[C@@H]2O | 11.1% (active)
21 | C/C(=C\c1csc(C)n1)[C@H]1C[C@@H]2O[C@@H]2CCC[C@H](C)[C@H](O)[C@@H](C)C(=O)C(C)(C)[C@H](O)CC(=O)O1 | 57% (active)

Same assay, conditions: patient-derived ovarian cancer cells, CellTiter-Glo viability, 144 h; at 0.0781 µM; OCI-P5x cells; without rucaparib; stronger effect = lower value

Row | Structure (SMILES) | viability
22 | C/C(=C\c1csc(C)n1)[C@H]1C[C@@H]2O[C@]2(C)CCC[C@H](C)[C@H](O)[C@@H](C)C(=O)C(C)(C)[C@H](O)CC(=O)O1 | 16.3% (active)
23 | CC(C)[C@@]12O[C@@H]1[C@@H]1O[C@]13[C@]1(O[C@@H]1C[C@@H]1C4=C(CC[C@@]13C)C(=O)OC4)[C@@H]2O | 9.41% (active)
24 | C/C(=C\c1csc(C)n1)[C@H]1C[C@@H]2O[C@@H]2CCC[C@H](C)[C@H](O)[C@@H](C)C(=O)C(C)(C)[C@H](O)CC(=O)O1 | 17.9% (active)

Same assay, conditions: patient-derived ovarian cancer cells, CellTiter-Glo viability, 144 h; at 0.313 µM; OCI-C5x cells; with rucaparib 10 µM; stronger effect = lower value; 100% = cells with rucaparib alone

Row | Structure (SMILES) | viability
25 | C/C(=C\c1csc(C)n1)[C@H]1C[C@@H]2O[C@]2(C)CCC[C@H](C)[C@H](O)[C@@H](C)C(=O)C(C)(C)[C@H](O)CC(=O)O1 | 40.6% (active)
26 | CC(C)[C@@]12O[C@@H]1[C@@H]1O[C@]13[C@]1(O[C@@H]1C[C@@H]1C4=C(CC[C@@]13C)C(=O)OC4)[C@@H]2O | 9.16% (active)
27 | C/C(=C\c1csc(C)n1)[C@H]1C[C@@H]2O[C@@H]2CCC[C@H](C)[C@H](O)[C@@H](C)C(=O)C(C)(C)[C@H](O)CC(=O)O1 | 29.6% (active)
